According to the supplement of paper PMC6555819:

Tested on: RARa:RXR (NR concentration 270 nM, RXRa partner concentration 90 nM)
Experiment: PBM binding z-score (relative to random genomic background probes); higher = stronger binding; sequences stand for … in GC…GCGATTGACAGCGTAGAATGAAGG
In short: (§1)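 Antibodies against each partner of ligand-free nuclear receptor dimers (one per run) detected binding on custom Agilent 4×180K protein-binding microarrays after 1 h incubation. The double-stranded probes had 34-nt variable regions carrying direct-repeat seeds, single-nucleotide variants, half-site ablations and random human genomic background sequences. Binding z-scores, from regression-normalized fluorescence, use the random background probes as reference.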

Question: Which PBM binding z-score does the source give for CCACGGAGGACAGAAGGTCAGAGCTGTCCGCTTT here?
Answer: Its PBM binding z-score is 2.2.

Question: With ATCTCGAGGTAAAGTTCAGTGAAAGATCGATAGA as the sequence, how does the PBM binding z-score read?
Answer: The PBM binding z-score was 1.34.

Question: How did the PBM binding z-score turn out when CCAGACAGGTGTAAGGTAACTCAGTCTGGTACGC was run?
Answer: Its PBM binding z-score is -0.0779.

Question: CGAACTAGGTCATCCAGGACAGTGTATACATTGA was tested. Which PBM binding z-score did it give?
Answer: Its PBM binding z-score is 2.33.

Question: With CGAACTAGGTCATCCAGGGCAGTGAATACATTGA as the sequence, how does the PBM binding z-score read?
Answer: The PBM binding z-score was 2.47.

Question: How did the PBM binding z-score turn out when GCTTTCGGGTCAAAGGTTATAGCATGAATAGAAT was run?
Answer: Its PBM binding z-score is 8.07.

Question: For GCGACTGGGGTAAAGCAGGTTACCATAAGGTTGG, which PBM binding z-score is on record?
Answer: The PBM binding z-score was 0.955.

Question: How did the PBM binding z-score turn out when AGAATGAGGTTATGAAGATCAGGGAATTGCGGTC was run?
Answer: The PBM binding z-score was 1.87.

Question: Which PBM binding z-score does the source give for GGAACGAGGGAAAAGTTGATAGCATCTGTCGACG here?
Answer: Its PBM binding z-score is -0.659.

Question: With ATATGTAGGTTAGCTGGGTTCATTCAGACTAGGC as the sequence, how does the PBM binding z-score read?
Answer: Its PBM binding z-score is 2.56.

Question: For AGAATGAGGTTATAAGTAGATCAGGGAAGAAAGT, which PBM binding z-score is on record?
Answer: Its PBM binding z-score is 1.88.

Question: With TCTAGCAGGCCAAAGGGTCACTCAAGAGGTACGG as the sequence, how does the PBM binding z-score read?
Answer: Its PBM binding z-score is 3.89.

Question: For GCGACTGGGGCAAAGCAAGTTACCATAAGGTTGG, which PBM binding z-score is on record?
Answer: The PBM binding z-score was 0.375.

Question: For GTACCAAGGTGAATAGGACGTTGATGAGTAGGCG, which PBM binding z-score is on record?
Answer: The PBM binding z-score was -0.0237.

Question: TCAAGTAGGTTACCAATGGGGCATTCAGCTTTCT was tested. Which PBM binding z-score did it give?
Answer: The PBM binding z-score was 0.518.

Question: Which PBM binding z-score does the source give for TCATATAGGTACTACAGGTGAAAGTCGGCATCTA here?
Answer: The PBM binding z-score was 0.847.

Question: With TCATATAAGTAAACAGGTGAAAGTCCGTAAGTTA as the sequence, how does the PBM binding z-score read?
Answer: Its PBM binding z-score is 1.19.

Question: For TCATGTAGGTAAATGCTAGGTGAAAGTCCGATCT, which PBM binding z-score is on record?
Answer: The PBM binding z-score was 0.568.

Question: CCTTACGGGTCACGAGGTTATAGGACGACGAGCG was tested. Which PBM binding z-score did it give?
Answer: The PBM binding z-score was 5.99.

Question: Which PBM binding z-score does the source give for ATATCAAGGTGATCGTGAGGTCGTTGATACTAAC here?
Answer: The PBM binding z-score was 2.03.

Question: With TAGCCTAGGTCATGCGGGCCACTATAGTGTCGGC as the sequence, how does the PBM binding z-score read?
Answer: Its PBM binding z-score is 2.72.

Question: How did the PBM binding z-score turn out when GTACCAAGGTGAAGAGGTCGTTGATGAGTAGGCG was run?
Answer: Its PBM binding z-score is 2.68.

Question: Which PBM binding z-score does the source give for CCTAGTTGGTCAAAGTCACACACGCTATAGGTAC here?
Answer: Its PBM binding z-score is 0.303.

Question: With TCTTGTAGATCAAGCACGTTAAGAAAGCCTGAGT as the sequence, how does the PBM binding z-score read?
Answer: The PBM binding z-score was 0.501.

Question: How did the PBM binding z-score turn out when TTACCAAGGTGAGAGGTCGTTGATGCACGCCTTG was run?
Answer: Its PBM binding z-score is 3.06.

Question: TCTTGTAGATCAAAGGCTAAGAAAGCCGAAGCCT was tested. Which PBM binding z-score did it give?
Answer: Its PBM binding z-score is 0.0326.

Question: TAGCCTAGGTCAGAACGGGCCAGTATACGCTATA was tested. Which PBM binding z-score did it give?
Answer: The PBM binding z-score was 0.873.

Question: How did the PBM binding z-score turn out when ATCGAAAGGTCGAAGGCGAGTATACCCACCCGAA was run?
Answer: Its PBM binding z-score is 2.87.

Question: Which PBM binding z-score does the source give for CCTAGCAAGCCAATCTGGGTCACTCAAGGCTTGA here?
Answer: The PBM binding z-score was 1.69.

Question: How did the PBM binding z-score turn out when CCGAGTTGGTCAGGAGGTCACACACCGGATATGA was run?
Answer: Its PBM binding z-score is 4.71.

Question: How did the PBM binding z-score turn out when AGAGACAGGTGAGTGAAGGTAACTCAGCTGGACG was run?
Answer: Its PBM binding z-score is 0.435.

Question: How did the PBM binding z-score turn out when GCTCGGCGGACAAGGTCAGAGCTTTGTCCGTAGA was run?
Answer: The PBM binding z-score was 1.95.

Question: Which PBM binding z-score does the source give for ACTAGCAGGCCAAGTTTGGGCCACTCAAACAAAG here?
Answer: The PBM binding z-score was -0.593.

Question: Which PBM binding z-score does the source give for ACTAGCAGGCCAAGTTTGGGTCACTCAGACAAAG here?
Answer: Its PBM binding z-score is 1.43.

Question: CCTTACGGGTCACTCCAGGGTATAGCATCGGAGT was tested. Which PBM binding z-score did it give?
Answer: The PBM binding z-score was 3.65.

Question: For GGAACGAGGGCAATTTGATAGCAGAGTTTGATGG, which PBM binding z-score is on record?
Answer: Its PBM binding z-score is 0.401.

Question: For CGTCCAAGGTCATAGGAGGTCAGTTAAGACAGAT, which PBM binding z-score is on record?
Answer: Its PBM binding z-score is 5.73.

Question: CGTCCAAGGTGAGCAGGTCAGTGAAAGCGACGTG was tested. Which PBM binding z-score did it give?
Answer: The PBM binding z-score was 0.783.

Question: For GCTAGTTGGTCAGTAAAAGGTCACACATCGGTCG, which PBM binding z-score is on record?
Answer: Its PBM binding z-score is 5.23.

Tested on: RARa homodimer (NR concentration 270 nM)
Experiment: as above
In short: as §1

Question: Which PBM binding z-score does the source give for CCACGGAGGACAGAAGGTCAGAGCTGTCCGCTTT here?
Answer: Its PBM binding z-score is -0.0117.

Question: With ATCTCGAGGTAAAGTTCAGTGAAAGATCGATAGA as the sequence, how does the PBM binding z-score read?
Answer: Its PBM binding z-score is 0.469.

Question: With CCAGACAGGTGTAAGGTAACTCAGTCTGGTACGC as the sequence, how does the PBM binding z-score read?
Answer: Its PBM binding z-score is -0.14.

Question: How did the PBM binding z-score turn out when CGAACTAGGTCATCCAGGACAGTGTATACATTGA was run?
Answer: Its PBM binding z-score is 0.356.

Question: With CGAACTAGGTCATCCAGGGCAGTGAATACATTGA as the sequence, how does the PBM binding z-score read?
Answer: The PBM binding z-score was 0.454.

Question: For GCTTTCGGGTCAAAGGTTATAGCATGAATAGAAT, which PBM binding z-score is on record?
Answer: Its PBM binding z-score is 1.08.

Question: For GCGACTGGGGTAAAGCAGGTTACCATAAGGTTGG, which PBM binding z-score is on record?
Answer: Its PBM binding z-score is -0.412.

Question: For AGAATGAGGTTATGAAGATCAGGGAATTGCGGTC, which PBM binding z-score is on record?
Answer: The PBM binding z-score was 0.262.

Question: GGAACGAGGGAAAAGTTGATAGCATCTGTCGACG was tested. Which PBM binding z-score did it give?
Answer: Its PBM binding z-score is -0.0387.

Question: With ATATGTAGGTTAGCTGGGTTCATTCAGACTAGGC as the sequence, how does the PBM binding z-score read?
Answer: The PBM binding z-score was 1.06.

Question: AGAATGAGGTTATAAGTAGATCAGGGAAGAAAGT was tested. Which PBM binding z-score did it give?
Answer: Its PBM binding z-score is 0.571.

Question: TCTAGCAGGCCAAAGGGTCACTCAAGAGGTACGG was tested. Which PBM binding z-score did it give?
Answer: The PBM binding z-score was 0.234.

Question: Which PBM binding z-score does the source give for GCGACTGGGGCAAAGCAAGTTACCATAAGGTTGG here?
Answer: The PBM binding z-score was -0.721.

Question: With GTACCAAGGTGAATAGGACGTTGATGAGTAGGCG as the sequence, how does the PBM binding z-score read?
Answer: The PBM binding z-score was 0.381.

Question: Which PBM binding z-score does the source give for TCAAGTAGGTTACCAATGGGGCATTCAGCTTTCT here?
Answer: The PBM binding z-score was 0.134.

Question: Which PBM binding z-score does the source give for TCATATAGGTACTACAGGTGAAAGTCGGCATCTA here?
Answer: The PBM binding z-score was 0.606.

Question: For TCATATAAGTAAACAGGTGAAAGTCCGTAAGTTA, which PBM binding z-score is on record?
Answer: The PBM binding z-score was 1.75.

Question: For TCATGTAGGTAAATGCTAGGTGAAAGTCCGATCT, which PBM binding z-score is on record?
Answer: Its PBM binding z-score is 1.39.

Question: How did the PBM binding z-score turn out when CCTTACGGGTCACGAGGTTATAGGACGACGAGCG was run?
Answer: Its PBM binding z-score is 1.17.

Question: How did the PBM binding z-score turn out when ATATCAAGGTGATCGTGAGGTCGTTGATACTAAC was run?
Answer: The PBM binding z-score was 0.406.

Question: How did the PBM binding z-score turn out when TAGCCTAGGTCATGCGGGCCACTATAGTGTCGGC was run?
Answer: Its PBM binding z-score is 0.388.

Question: GTACCAAGGTGAAGAGGTCGTTGATGAGTAGGCG was tested. Which PBM binding z-score did it give?
Answer: Its PBM binding z-score is -0.129.

Question: CCTAGTTGGTCAAAGTCACACACGCTATAGGTAC was tested. Which PBM binding z-score did it give?
Answer: Its PBM binding z-score is 1.44.

Question: Which PBM binding z-score does the source give for TCTTGTAGATCAAGCACGTTAAGAAAGCCTGAGT here?
Answer: Its PBM binding z-score is -0.338.

Question: With TTACCAAGGTGAGAGGTCGTTGATGCACGCCTTG as the sequence, how does the PBM binding z-score read?
Answer: The PBM binding z-score was -0.505.

Question: Which PBM binding z-score does the source give for TCTTGTAGATCAAAGGCTAAGAAAGCCGAAGCCT here?
Answer: Its PBM binding z-score is -0.389.

Question: With TAGCCTAGGTCAGAACGGGCCAGTATACGCTATA as the sequence, how does the PBM binding z-score read?
Answer: The PBM binding z-score was -0.513.

Question: With ATCGAAAGGTCGAAGGCGAGTATACCCACCCGAA as the sequence, how does the PBM binding z-score read?
Answer: Its PBM binding z-score is 0.519.

Question: For CCTAGCAAGCCAATCTGGGTCACTCAAGGCTTGA, which PBM binding z-score is on record?
Answer: Its PBM binding z-score is -0.371.

Question: CCGAGTTGGTCAGGAGGTCACACACCGGATATGA was tested. Which PBM binding z-score did it give?
Answer: Its PBM binding z-score is 1.54.

Question: How did the PBM binding z-score turn out when AGAGACAGGTGAGTGAAGGTAACTCAGCTGGACG was run?
Answer: The PBM binding z-score was -0.0726.

Question: For GCTCGGCGGACAAGGTCAGAGCTTTGTCCGTAGA, which PBM binding z-score is on record?
Answer: The PBM binding z-score was -0.932.

Question: ACTAGCAGGCCAAGTTTGGGCCACTCAAACAAAG was tested. Which PBM binding z-score did it give?
Answer: Its PBM binding z-score is -1.32.

Question: With ACTAGCAGGCCAAGTTTGGGTCACTCAGACAAAG as the sequence, how does the PBM binding z-score read?
Answer: Its PBM binding z-score is -0.139.

Question: Which PBM binding z-score does the source give for CCTTACGGGTCACTCCAGGGTATAGCATCGGAGT here?
Answer: The PBM binding z-score was -0.123.

Question: With GGAACGAGGGCAATTTGATAGCAGAGTTTGATGG as the sequence, how does the PBM binding z-score read?
Answer: The PBM binding z-score was -0.342.

Question: How did the PBM binding z-score turn out when CGTCCAAGGTCATAGGAGGTCAGTTAAGACAGAT was run?
Answer: Its PBM binding z-score is 1.43.

Question: How did the PBM binding z-score turn out when CGTCCAAGGTGAGCAGGTCAGTGAAAGCGACGTG was run?
Answer: The PBM binding z-score was -0.389.

Question: With GCTAGTTGGTCAGTAAAAGGTCACACATCGGTCG as the sequence, how does the PBM binding z-score read?
Answer: Its PBM binding z-score is 2.58.
